KKLEB tox – reduces viability of KKLEB cystic fibrosis airway cells. KKLEB CF airway cells viability, ATPlite luminescence, overnight; stronger effect = lower value; cells stimulated with P. aeruginosa culture filtrate. AID 602141. activity change (cytotoxicity), % at 5 µM. 360,000 tested, 0.36% active;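 active means corrected activity change at or below -50% at 5 µM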
MITF TRPM1 inh – reduces MITF-dependent TRPM1 promoter luciferase signal. SK-MEL-5 TRPM1 promoter luciferase, 24 h. inhibition, % at 12.5 µM. 330,000 tested, 0.83% active. AID 488899;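 active means mean inhibition across replicates of 60% or more, whatever share of single replicates reaches that level; inconclusive means some that reach 60%, reason not given; inactive means mean inhibition across replicates below 60%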
Shn3 inh set2 – inhibitors of Schnurri-3 3'UTR reporter in osteoblasts | Clone20 osteoblast Shn3 3'UTR firefly luciferase, 24 h | inhibition, % at 12.5 µM | 360,000 tested, 0.52% active;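 active means mean inhibition of at least 75% with every replicate also reaching 75%; inconclusive means mean inhibition at least 75% but some replicate below; inactive means mean inhibition below 75%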;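 further: 0% = median of neutral control wells and 100% = pilot-screen positive control compound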
HIF-2a block – inhibitors of HIF-2a | inhibition, % at 18.8 µM | AID 624352 | 360,000 tested, 0.72% active | 786-0 RCC cells HIF-2a reporter, luciferase luminescence, overnight;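 active means inhibition of the luminescence signal of 40% or more relative to plate controls, in a single-dose primary screen at 18.75 µM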
CF NFkB block – inhibitors of cystic fibrosis induced NF-kB. inhibition, % at 5 µM. 360,000 tested, 0.86% active. KKLEB NF-kB-GFP reporter, PAF-induced, GFP fluorescence overnight. AID 588850;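 active means at least 50% inhibition at 5 µM, scaled per plate between neutral and stimulator controls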;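 further: PAF is a Pseudomonas aeruginosa culture filtrate used as stimulus; plate controls were PAF-stimulated DMSO wells for no effect and unstimulated DMSO wells for full effect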
Peg3 prom inh-1 – Peg3 promoter activity inhibition; 360,000 tested, 1.7% active; inhibition, % at 20 µM; HeLa PEG-Prom luciferase reporter, luminescence, overnight;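 active means inhibition of at least 50% at 20 µM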
Peg3 prom inh-2 – confirmation of Peg3 promoter inhibitors | shares compounds with Peg3 prom inh-1 | HeLa PEG-Prom luciferase reporter, luminescence, overnight | inhibition, % at 20 µM | 1,300 tested, 84% active | AID 602417;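 active means at 20 µM dose, 40% or more inhibition averaged across four replicates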
* hit, by the source's call; u = inconclusive; x = not tested or not shown. The list is not random: actives were taken first. Their share in the collection is about 2.7%.

SMILES	KKLEB tox	MITF TRPM1 inh	Shn3 inh set2	HIF-2a block	CF NFkB block	Peg3 prom inh-1	Peg3 prom inh-2
COc1ccc(-n2c(/C=C/c3ccc(O)c(OC)c3)nc3ccccc3c2=O)cc1	-27	4	5	24	33	56*	69*
COc1ccc(N2C(=O)C(=O)N(c3ccc(OC)cc3)P2(=O)N(CCCl)CCCl)cc1	-16	-2	-9	3	-2	-2	x
CC1=CC(O)C(O)C2(C)C1CC1OC(=O)C(O)C3C(C)C(O)C4(O)OCC13C42 (centres undefined)	5	11	-15	35	-5	68*	45*
Cn1cccc1/C=C1/C(=O)NC(=S)N(Cc2ccc(F)cc2)C1=O	-3	48	2	27	33	106*	63*
O=C(Cn1ncn2c(cc3cc(F)ccc32)c1=O)N1CCC2(CC1)OCCO2	-4	11	-1	-1	4	0	x
O=C1c2ccccc2-c2cc3ccccc3cc21	-5	-27	-28	-202	-32	-285	x
CN(CC1COc2ccccc2O1)c1nc(-c2cccnc2)nc2ccccc12 (centres undefined)	1	-17	24	16	1	51*	x
COc1cccc2c1N=C1CCCC3CN(C(C)=O)CCC123 (centres undefined)	-15	-7	-11	11	19	11	x
CCc1cc(=O)oc2cc(OCC(=O)N3C[C@H]4C[C@@H](C3)c3cccc(=O)n3C4)ccc12	-22	-3	-8	9	14	-12	x
CC12CCC(=O)C=C1CCC1C2CCC2(C)C1CCC2(O)CC#N (centres undefined)	2	6	24	-2	12	-3	x
Cc1cc(-c2cc(C)c(N)c(C)c2)cc(C)c1N	4	0	-8	15	2	-9	x
C[C@]12CC[C@H](O)C[C@@H]1CC[C@H]1[C@H]3CCC(=O)[C@@]3(C)CC[C@@H]12	14	x	33	-4	-41	-4	x
Cc1ccc(N2C(=O)NC(=O)/C(=C/C=C/c3ccco3)C2=O)cc1	-20	73*	78	64*	81*	86*	35
COC(=O)C1=C(c2ccc(OCc3ccccc3)cc2)C[C@@H]2CC[C@H]1N2C(=O)NC1CCN(Cc2ccccc2)CC1	-18	58	74	-8	24	86*	x
CC(C)NC1C2CCC(CC2)C1(O)c1ccc(Cl)c(Cl)c1 (centres undefined)	-4	x	-26	4	-13	4	x
CC(=O)OC1CC[C@]2(C#N)[C@H]3CC[C@]4(C)[C@H](C5C=CC(=O)O5)CCC4(O)C3CCC2(O)C1 (some centres undefined)	-15	34	-14	4	22	76*	87*
Cn1c(N)c(C(=O)COC(=O)Cc2ccccc2)c(=O)n(C)c1=O	-3	6	2	7	-8	1	x
C=CCC1C(=O)NC(=S)NC1=O	2	-10	-13	16	2	5	x
COC(=O)[C@]12OC[C@]34C([C@@H](O)[C@@H]1O)[C@]1(C)CC(=O)C(O)=C(C)[C@@H]1C[C@H]3OC(=O)[C@H](O)[C@@H]24 (some centres undefined)	0	71*	-8	45*	29	28	x
COc1ccc(CNCCc2c(C)[nH]c3ccc(OC(F)(F)F)cc23)c(OC)c1	-11	92*	90*	7	16	99*	99*
O=C(COc1ccc2ccc(=O)oc2c1)N1C[C@H]2C[C@@H](C1)c1cccc(=O)n1C2	1	-3	-1	1	-6	2	x
Cc1ccc(C)c(NP(=O)(Oc2ccccc2)Oc2ccccc2)c1	-67*	-10	4	10	97*	63*	67*
CCOC(=O)[C@]12Cc3cc(OC)ccc3[C@H]1N(C1CCCCC1)C(=O)c1ccccc12	x	x	x	16	x	x	x
CCOP(=O)(OCC)/C(C#N)=C/c1ccc(Br)cc1	13	-4	8	13	10	9	x
Cc1ccc(N=C(/N=C(\N)N[N+](=O)[O-])Nc2ccc(C)cc2)cc1	-7	4	-9	12	-11	3	x
SMILES	KKLEB tox	MITF TRPM1 inh	Shn3 inh set2	HIF-2a block	CF NFkB block	Peg3 prom inh-1	Peg3 prom inh-2
Cc1cc(C)cc(N2C(=O)NC(=O)/C(=C\c3cccn3-c3ccc(Cl)cc3)C2=O)c1	4	51	30	15	20	104*	56*
COc1cccc(C(c2nnnn2-c2c(C)cccc2C)N2CCC(n3c(=O)[nH]c4ccccc43)CC2)c1OC (centres undefined)	-6	x	-2	-4	20	58*	42*
CCC(C)C1NC(=O)C2CCCN2C(=O)C(CC(C)C)OC(=O)CCNC(=O)C(C)N(C)C(=O)C(C(C)C)N(C)C1=O (centres undefined)	-13	-24	72	-4	24	27	x
O=[N+]([O-])c1ccc(NC2CCN(Cc3ccccc3)CC2)c2ccncc12	-8	18	16	29	-18	67*	78*
O=C1NC(=S)NC(=O)C1=Cc1ccc(Br)s1	12	19	-10	79*	11	28	x
CC1=C2[C@@H]3OC(=O)[C@H](C)C3CC[C@@]2(C)C=CC1=O (some centres undefined)	14	-8	-4	5	-24	-6	x
O=C1NCN(c2ccccc2)C12CCN(C(c1cccs1)c1nnnn1Cc1ccccc1)CC2 (centres undefined)	-2	x	0	16	-11	50*	40*
C#C[C@]1(O)CCC2C3C(=O)C=C4C(Cl)=CCC[C@]4(C)C3CC[C@@]21C (some centres undefined)	-18	0	-58	21	44	38	x
COc1ccccc1NC(=O)c1cn(CCC#N)nc1-c1cccc(Cl)c1	-10	-4	1	8	8	26	x
Cc1ccc(-c2cc(-c3ccc(C)cc3)[n+](-c3ccccc3)c(-c3ccc(C)cc3)c2)cc1	-40	102*	94*	57*	32	80*	94*
O=[N+]([O-])c1cc(F)c(N2CCCCCC2)cc1N1CCNCC1	-23	6	-18	-3	26	99*	97*
COc1cc(C)c(CNCCc2c[nH]c3ccccc23)cc1C	-9	42	39	17	22	95*	x
CCC1(OC(=O)CN)C(=O)OCc2c1cc1n(c2=O)Cc2cc3ccccc3nc2-1 (centres undefined)	-34	80*	2	34	79*	84*	73*
COC(=O)C1=C(c2ccc(F)cc2OCc2ccccc2)C[C@@H]2CC[C@H]1N2C(=O)NCC1CC1	-14	2	6	4	-31	6	x
O=C1NC(=S)NC(=O)C1=Cc1cccn1-c1ccc(O)cc1	2	94*	16	56*	26	71*	49*
O=Cc1cn(Cc2ccc(F)cc2)c2ccccc12	-5	-4	6	10	20	78*	69*
